Data: PubChem BioAssay AID1159580 (chemical genetic matrix, 2015)
The whole screen tested about 5,500 compounds, of which about 2,000 (36%) were called active. Not shown: some 18% with an inconclusive outcome. Cut-off read from the data, not from the text of the source: active = normalized growth mostly below about 0.91 (no sharp cut-off); inconclusive = no clear call, values can overlap the other calls; inactive = mostly above about 0.92. Some of the results follow.

Experiment: chemical genetic growth profiling, strain panel (AID 1159580);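 note: tested at 20 µM; growth read once vehicle control cultures reached saturation at 30 °C; 1 = growth at the plate median or of vehicle wells; lower values mean less growth of the strain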
Conditions: S. cerevisiae deletion strains, growth OD

Measured: normalized growth

CC(C)C(C)/C=C/C(C)[C@H]1CCC2C3=CCC4CC(=O)CC[C@]4(C)C3CC[C@@]21C (some centres not stated)
inactive: locus YAL013W, strain DEP1, hits give low values 1.04 | locus YAL021C, strain ccr4, hits give low values 0.999 | locus YAL026C, strain drs2, hits give low values 1 | locus YAL030W, strain snc1, hits give low values 1 | locus YBL061C, strain skt5, hits give low values 1 | locus YBR009C, strain hhf1, hits give low values 0.981 | locus YBR021W, strain FUR4, hits give low values 1 | locus YBR023C, strain chs3, hits give low values 0.995 | locus YBR171W, strain sec66, hits give low values 0.986 | locus YBR229C, strain ROT2, hits give low values 1.02 | locus YBR231C, strain swc5, hits give low values 1.03 | locus YBR279W, strain paf1, hits give low values 1 | locus YCL011C, strain gbp2, hits give low values 1.01 | locus YCL016C, strain dcc1, hits give low values 1.01 | locus YCL029C, strain bik1, hits give low values 1.02 | locus YCL061C, strain MRC1, hits give low values 1.01 | locus YCL069W, strain vba3, hits give low values 0.996 | locus YCR088W, strain abp1, hits give low values 1 | locus YDL005C, strain med2, hits give low values 1 | locus YDL035C, strain GPR1, hits give low values 0.992 | locus YDL040C, strain nat1, hits give low values 1 | locus YDL074C, strain BRE1, hits give low values 1 | locus YDL101C, strain DUN1, hits give low values 1.01 | locus YDL185W, strain tfp1, hits give low values 1.01 | locus YDL192W, strain arf1, hits give low values 0.996 | locus YDR001C, strain nth1, hits give low values 1 | locus YDR069C, strain doa4, hits give low values 0.997 | locus YDR101C, strain arx1, hits give low values 1.03 | locus YDR137W, strain rgp1, hits give low values 0.927 | locus YDR150W, strain NUM1, hits give low values 1.02 | locus YDR159W, strain sac3, hits give low values 1 | locus YDR162C, strain NBP2, hits give low values 0.97 | locus YDR195W, strain ref2 0.928 | locus YDR297W, strain sur2, hits give low values 1 | locus YDR318W, strain mcm21, hits give low values 1.01 | locus YDR334W, strain swr1, hits give low values 1 | locus YDR335W, strain msn5, hits give low values 1.01 | locus YDR388W, hits give low values 1.01 | locus YDR392W, strain spt3, hits give low values 0.941 | locus YDR502C, strain sam2, hits give low values 0.999 | locus YEL003W, strain gim4, hits give low values 1.01 | locus YEL037C, strain rad23, hits give low values 1 | locus YEL061C, strain CIN8 (second series), hits give low values 1.01 | locus YEL061C, strain CIN8, hits give low values 1.01 | locus YER015W, strain faa2, hits give low values 1 | locus YER016W, strain bim1, hits give low values 1 | locus YER110C, hits give low values 1.01 | locus YER111C, strain swi4, hits give low values 1 | locus YER155C, strain BEM2 (second series), hits give low values 0.984 | locus YER155C, strain BEM2, hits give low values 1.03 | locus YER167W, strain BCK2, hits give low values 1.03 | locus YFR010W, strain ubp6, hits give low values 1.01 | locus YGL078C, strain dbp3, hits give low values 0.98 | locus YGL086W, strain mad1, hits give low values 1 | locus YGL167C, strain pmr1, hits give low values 0.995 | locus YGL173C, strain kem1, hits give low values 0.995 | locus YGL227W, strain vid30, hits give low values 1 | locus YGL240W, strain doc1, hits give low values 0.999 | locus YGL248W, strain PDE1, hits give low values 1.01 | locus YGL253W, strain hxk2, hits give low values 1.01 | locus YGR078C, strain PAC10, hits give low values 1.01 | locus YGR135W, strain pre9, hits give low values 1 | locus YGR252W, strain gcn5, hits give low values 0.985 | locus YHR013C, strain ard1, hits give low values 0.968 | locus YHR027C, strain rpn1, hits give low values 1.01 | locus YHR030C, strain SLT2, hits give low values 1.03 | locus YHR079C, strain IRE1 (second series), hits give low values 1.01 | locus YHR094C, strain hxt1, hits give low values 1.02 | locus YHR129C, strain ARP1, hits give low values 1.02 | locus YHR142W, strain chs7, hits give low values 1 | locus YHR200W, strain rpn10, hits give low values 1.01 | locus YIL066C, strain RNR3, hits give low values 1.01 | locus YIL073C, strain SPO22, hits give low values 1.02 | locus YIL125W, strain kgd1, hits give low values 1.01 | locus YIR030C, strain dcg1, hits give low values 1.02 | locus YJL092W, strain hpr5, hits give low values 1.01 | locus YJL095W, strain BCK1 (second series), hits give low values 1.01 | locus YJL095W, strain BCK1, hits give low values 1.02 | locus YJL115W, strain asf1, hits give low values 0.99 | locus YJL129C, strain trk1, hits give low values 0.998 | locus YJL134W, strain LCB3, hits give low values 1.02 | locus YJL154C, strain vps35, hits give low values 1.01 | locus YJL164C, strain tpk1, hits give low values 0.998 | locus YJL166W, strain qcr8, hits give low values 1.01 | locus YJL168C, strain set2, hits give low values 1 | locus YJL187C, strain SWE1 (second series), hits give low values 1.01 | locus YJL187C, strain SWE1, hits give low values 1 | locus YJR043C, strain POL32, hits give low values 1.02 | locus YJR075W, strain HOC1, hits give low values 1.03 | locus YKL009W, strain mrt4, hits give low values 0.95 | locus YKL068W, hits give low values 1.01 | locus YKL085W, strain MDH1 (second series), hits give low values 1.02 | locus YKL085W, strain MDH1, hits give low values 1.02 | locus YKL160W, strain elf1, hits give low values 1.01 | locus YKR001C, strain vps1, hits give low values 1.01 | locus YKR026C, strain gcn3, hits give low values 0.971 | locus YKR091W, strain srl3, hits give low values 1.01 | locus YLL001W, strain dnm1, hits give low values 0.997 | locus YLL026W, hits give low values 1 | locus YLL041C, strain sdh2, hits give low values 1 | locus YLR027C, strain aat2, hits give low values 1.01 | locus YLR039C, strain RIC1, hits give low values 0.968 | locus YLR058C, strain SHM2, hits give low values 1.02 | locus YLR102C, strain apc9, hits give low values 1.01 | locus YLR221C, strain rsa3, hits give low values 1.01 | locus YLR258W, strain gsy2, hits give low values 1 | locus YLR262C, strain YPT6 (second series), hits give low values 0.895 | locus YLR262C, strain YPT6, hits give low values 0.952 | locus YLR268W, strain sec22, hits give low values 1 | locus YLR320W, strain mms22, hits give low values 0.965 | locus YLR330W, strain CHS5, hits give low values 1.03 | locus YLR342W, strain FKS1 (second series), hits give low values 1.03 | locus YLR342W, strain FKS1, hits give low values 1 | locus YLR357W, strain rsc2, hits give low values 0.978 | locus YLR370C, strain arc18, hits give low values 0.998 | locus YLR371W, strain rom2, hits give low values 1.01 | locus YLR384C, strain iki3, hits give low values 0.997 | locus YLR418C, strain cdc73, hits give low values 1.03 | locus YML016C, strain PPZ1, hits give low values 1.02 | locus YML032C, strain rad52, hits give low values 1 | locus YML120C, strain ndi1, hits give low values 1.01 | locus YML124C, strain tub3, hits give low values 1.02 | locus YMR058W, strain fet3, hits give low values 1.01 | locus YMR078C, strain ctf18, hits give low values 1.02 | locus YMR125W, strain sto1, hits give low values 1.01 | locus YMR129W, hits give low values 0.999 | locus YMR205C, strain PFK2, hits give low values 0.976 | locus YMR223W, strain ubp8, hits give low values 0.986 | locus YMR231W, strain pep5, hits give low values 0.999 | locus YMR307W, strain GAS1, hits give low values 1.2 | locus YNL067W, strain RPL9B, hits give low values 1.02 | locus YNL071W, strain lat1, hits give low values 1.01 | locus YNL209W, strain ssb2, hits give low values 1.01 | locus YNL233W, strain BNI4, hits give low values 1.03 | locus YNL248C, strain rpa49, hits give low values 0.995 | locus YNL250W, strain rad50, hits give low values 1.01 | locus YNL271C, strain bni1, hits give low values 1 | locus YNL298W, strain CLA4, hits give low values 0.991 | locus YNL307C, strain MCK1, hits give low values 1.02 | locus YNL322C, strain KRE1 (second series), hits give low values 0.996 | locus YNR049C, strain mso1, hits give low values 1 | locus YNR052C, strain pop2, hits give low values 0.971 | locus YOL012C, strain htz1 1.52 | locus YOL147C, strain pex11, hits give low values 1.01 | locus YOR001W, strain rrp6, hits give low values 1 | locus YOR061W, strain CKA2, hits give low values 1.02 | locus YOR069W, strain VPS5, hits give low values 1.02 | locus YOR070C, strain gyp1, hits give low values 1 | locus YOR080W, strain dia2, hits give low values 1 | locus YOR083W, strain WHI5, hits give low values 1.01 | locus YOR106W, strain vam3, hits give low values 0.995 | locus YOR136W, strain idh2, hits give low values 1 | locus YOR144C, strain elg1, hits give low values 1.01 | locus YOR184W, strain ser1, hits give low values 1 | locus YOR265W, strain rbl2, hits give low values 0.999 | locus YOR270C, strain vph1, hits give low values 1.04 | locus YOR290C, strain snf2, hits give low values 0.936 | locus YOR316C, strain cot1, hits give low values 1.01 | locus YPL051W, strain arl3, hits give low values 1.03 | locus YPL078C, strain atp4, hits give low values 1 | locus YPL106C, strain sse1, hits give low values 1.01 | locus YPL240C, strain hsp82, hits give low values 0.998 | locus YPR119W, strain clb2, hits give low values 1.02 | locus YPR141C, strain kar3, hits give low values 1.01 | locus YPR163C, strain tif3, hits give low values 1.01 | locus YPR167C, strain met16, hits give low values 1.01 | strain wtn01, hits give low values 0.991
